A selection: hits, their analogues and other compounds. The true share with any hit is near 6.8%.
Fluor 339 460: intrinsic fluorescence of library compounds, ex339/em460 – biochemical, MLSMR library, data from DPM-DC assay, artefact control, profiling panel. 65,000 compounds, 5.5% hits. AID 709. fluorescence fold increase at 10 µM. compound autofluorescence, ex339/em460 nm, NADH buffer; hits give high values; 1 = no-compound wells, NADH background;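 active means at 10 µM, mean starting fluorescence two-fold or more over control wells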;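 further: signal is the first read of a kinetic run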
NADH enzymes: inhibition of NAD/NADH coupling enzymes, library profiling; coupled PK/LDH NADH assays, four targets; AID 774; IC50, µM (series often up to 10 µM), inactives show at the top dose inhibition; 65,000 compounds, 0.02% hits;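 active means single-dose screening hits from any of four coupled enzyme assays that gave an IC50 when retested across doses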;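 further: the DPM-DC format reads NADH fluorescence rather than 340 nm absorbance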
DPM-DC inhibit: blocks S. pneumoniae diphosphomevalonate decarboxylase. purified DPM-DC, PK/LDH coupled NADH fluorescence. calls only at 10 µM. 65,000 compounds, 0.49% hits;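 active means the 320 compounds with the highest percent inhibition in the single-dose primary screen, excluding strongly autofluorescent ones, cut at about 32% in these data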;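 further: kinetic rate of NADH fluorescence loss reporting ADP formed by the decarboxylase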
MK inhibit: inhibitors of Streptococcus pneumoniae mevalonate kinase | purified MK, PK/LDH-coupled NADH absorbance 340 nm | inhibition, % at 10 µM | 65,000 compounds, 0.48% hits | AID 555;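 active means ranked among the strongest by inhibition in the single 10 µM screen, a fixed top-ranked set picked for dose follow-up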
A340 absorber: compounds absorbing at 340 nm; fold change at 10 µM; AID 708; 65,000 tested, under 10 active; compound absorbance at 340 nm, fold over control;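 active means at 10 µM dose, initial 340 nm absorbance at least 2 fold that of control wells; inactive means change under 2 fold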;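 further: initial absorbance extrapolated from kinetic A340 decline of NADH oxidation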
PMK inhibit: inhibitors of Streptococcus pneumoniae phosphomevalonate kinase. purified PMK, PK/LDH-coupled NADH absorbance 340 nm. 65,000 compounds, 0.49% hits. inhibition, % at 10 µM;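 active means top-ranked compounds by inhibition in the single 10 µM screen, taking a fixed number of the strongest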;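 further: 0% = full reaction with DMSO carrier and 100% = background rate without enzyme reaction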
* marks the source's active call; other numbers are inactive results; i = inactive; nt = not tested or not shown; + = active, no number; [ ] = another dose, or the depositor's remark.

SMILES	Fluor 339 460	NADH enzymes	DPM-DC inhibit	MK inhibit	A340 absorber	PMK inhibit
COC(=O)c1ccc(OCC(=O)Nc2nn(-c3ccccc3)nc2C(N)=O)cc1	2.2*	15%	i	14	1	12
Cc1cc2oc(C(=O)N(Cc3ccco3)C3CCS(=O)(=O)C3)cc(=O)c2cc1Cl (centres undefined)	1.2	0%	i	0	1	0
Cc1ccc(-c2cc(C(F)(F)F)c(C#N)c(SCCC#N)n2)o1	3.7*	5%	nt	8	1.1	2
Cn1c2ccc(F)cc2c2ncn(CCN3CCOCC3)c(=O)c21	1.7	6%	i	9	1	12
COc1ccc(S(=O)(=O)N(Cc2cc3ccc(OC)cc3[nH]c2=O)CC2COCCO2)cc1 (centres undefined)	2.3*	11%	i	2	1.1	5
COCCn1c(SCc2ccc(C(=O)OC)o2)nc2cc(Cl)ccc2c1=O	1.1	6%	i	0	1	16
COc1cc2cc(CN(Cc3nnnn3Cc3ccccc3)CC3CCCO3)c(=O)[nH]c2cc1OC (centres undefined)	3.3*	18%	i	13	1.1	15
N#Cc1cc2c(=O)n3ccccc3nc2n(Cc2cccnc2)c1=N	1.3	0%	i	0	1.1	0
C=CCNc1oc(-c2ccc(OC)cc2)nc1C#N	3.7*	3%	nt	3	1	3
CCCC(=O)Nc1cccc(-c2nc3ccccc3o2)c1	1.1	2%	i	5	1.1	2
O=C(NCc1ccc(N2CCCC2=O)cc1)Nc1cccc(Cl)c1	1.1	6%	i	8	1	8
Nc1nc(N)c2nc(-c3ccccc3)c(N)nc2n1	2.5*	3%	nt	6	1	8
O=S(=O)(c1ccccc1)N1CCN(c2ncnc3sc(-c4ccccc4)cc23)CC1	5.2*	2%	nt	1	1.1	2
CC(=O)/C=C(\C)Nc1ccc(-c2cnc(-c3ccccc3)o2)cc1	2.2*	9%	nt	15	1.2	2
COC(=O)C1=C(C)NC2=C(C(=O)CCC2)C1c1cccs1 (centres undefined)	1.6	7%	i	3	1.1	4
c1ccc(Cn2c(-c3ccco3)nc3nc4ccccc4nc32)cc1	3.7*	12%	nt	9	1.1	15
Cn1c(C(=O)N2CCN(C(=O)c3ccco3)CC2)cc2c(=O)n3ccccc3nc21	3.4*	3%	nt	2	1	3
CCCCc1nc(NCC2CCCO2)c(C#N)c2c1COC(C)(C)C2 (centres undefined)	2.4*	5%	nt	4	1	5
CCc1nc(N2CCOCC2)c(C#N)c2c1CCCC2	2*	1%	i	0	1	2
COc1ccc(-c2cc(C(F)(F)F)n3nc(C(=O)N4CCCC4)cc3n2)cc1	2.2*	8%	nt	3	1.1	12
Cn1c(C(=O)N2CCCc3ccccc32)cc2sccc21	1	7%	i	0	1.1	21
O=C(CSc1nnnn1Cc1ccccc1)NCCc1ccccc1	1	22%	+	10	1	4
C=CCc1c(C)nc2c(C(=O)O)cnn2c1C	1.9	5%	i	0	1	14
Cc1ccc2nc3ccc(N4CCCC4)nn3c(=O)c2c1	1.6	5%	i	0	1.1	16
CCC(=O)N(Cc1ccco1)c1nc(-c2cc(OC)ccc2OC)cs1	1	4%	i	5	1	5
SMILES	Fluor 339 460	NADH enzymes	DPM-DC inhibit	MK inhibit	A340 absorber	PMK inhibit
Cc1cccc(N2CCN(C(=O)Cn3sc4nc(C)cc(C)c4c3=O)CC2C)c1 (centres undefined)	1.2	9%	i	14	1.1	0
CCCCC(=O)Nc1nn(C)c2nc3c(C)cccc3cc12	2.4*	12%	i	10	1	15
CCc1c(C)nc(/N=C(/NC(=O)c2ccccc2)Nc2ccccc2OC)[nH]c1=O	1.1	9%	i	10	1.1	10
CSc1cccc(NC(=O)CN(c2cc(C)ccc2C)S(C)(=O)=O)c1	1.1	9%	i	8	1	19
COCCCNc1oc(COc2ccc(Cl)cc2Cl)nc1C#N	1.4	4%	i	7	0.98	6
O=C(CN1CCN(c2ncccn2)CC1)Nc1ccccc1-n1cccc1	1	3%	i	34	0.99	0
